Source: PubChem BioAssay (National Center for Advancing Translational Sciences (NCATS))
Sampled rows, rich in hits. Any-hit rate of the full collection: about 19%.
HT1080 IDH1KD tx = kills HT-1080 cells with IDH1 knockdown. AID 686971. HT-1080 IDH1 knockdown viability, ATP luminescence, 48 h. Potency, µM (doses to about 46.1 µM), for the others: top-dose activity, negative = toxicity, most hits filed as cytotoxic. hit rate 2% among 360,000;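 note: potency is the fitted concentration of half-maximal effect; 0% = DMSO wells and -100% = cell-free medium wells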
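Assay cells: HT-1080 with IDH1 knockdown, 750 per well, RPMI/5% FBS. Exposure: 48 h at 37 °C following 2 h pre-incubation. Read: CellTiter-Glo luminescence; fitted concentration-response, curve class assigned.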
DT40 TDP1 CPT = DT40-hTDP1 cell growth loss with CPT; chicken DT40 Tdp1-/-;hTDP1 cells + 20 nM CPT, ATP luminescence, 48 h; Potency, µM (top dose mostly 46.2 µM), without a hit: top-dose activity change, negative = growth inhibition, actives largely listed as inhibitors; hit rate 12% among 420,000; AID 686979; note: potency is the fitted concentration of half-maximal effect; nearly all actives have a fitted effect of over 55% in size
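Chicken DT40 Tdp1-/- cells complemented with human TDP1, 400 cells/well, exposed to compounds plus 20 nM camptothecin for at least 48 h at 37 C; viability read as ATP content by CellTiter-Glo luminescence.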
DT40 TDP1 no CPT = qHTS for Inhibitors of human tyrosyl-DNA phosphodiesterase 1 (TDP1): qHTS in cells in absence of CPT; AID 686978, 2013; Potency, µM (doses to about 46.2 µM), without a hit: at the top dose activity change, negative = growth inhibition, actives largely listed as inhibitors; hit rate 15% among 420,000; DT40 Tdp1-/- hTDP1 cells, no CPT, ATP luminescence, 48 h; note: potency is the fitted concentration of half-maximal effect; nearly all actives have a fitted effect of over 55% in size
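Stably hTDP1-transfected Tdp1-null chicken DT40 cells were treated with library compounds minus camptothecin and grown for at least 48 hr at 37 °C, after which cellular ATP was quantified by luminescence.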
HT1080-NT tox = kills 2HG-producing HT-1080-NT fibrosarcoma cells; HT-1080-NT fibrosarcoma viability, CellTiter-Glo ATP luminescence, 48 h; hit rate 1.6% among 360,000; AID 686970; Potency, µM (titrated, usually from 46.1 µM), for inactives: top-dose activity, negative = less viability, usual class: cytotoxic;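 note: NT is the 2HG producing partner of a matched IDH1 knockdown line; potency is the fitted concentration of half-maximal effect; 0% = DMSO-treated cells and -100% = media-only wells without cells; nearly all actives have a fitted effect of over 55% in size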
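Viability by CellTiter-Glo luminescence after 48 h compound exposure at 37C of HT-1080-NT cells (750/well, RPMI, 5% FBS). % activity scaled between DMSO wells and medium-only wells, then curve-fitted and categorized by curve class.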
uPA surface inh = inhibitors of cell surface uPA generation; Potency, µM (titrated, usually from 38.3 µM), for inactives: at the top dose activity change, negative = inhibition, usual class: inhibitors; cell surface uPA generation assay, qHTS; AID 540303; hit rate 0.31% among 330,000; active = well fitted inhibition curve with a large enough effect; inconclusive = small, poorly fitted or top-dose-only effect; inactive = no such curve, though single readings can be large or run the other way; tested in mouse RAW 264.7 cells; note: potency is the fitted concentration of half-maximal effect; nearly all actives have a fitted effect of over 55% in size
IL1B secr inh = inhibitors of inflammasome signaling (IL-1 beta secretion); THP-1 LPS/ATP IL-1B secretion, AlphaLISA, 16 h; hits give low values; activity change, % at 57.5 µM; hit rate 4.7% among 360,000; AID 743279; in the data active = activity change below about -50%; inconclusive = mostly about -30% to -49%
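THP-1 cells pretreated 1 hr with compounds (up to 57.5 uM final), then stimulated with LPS (250 ng/mL final) plus ATP (1.25 mM final); secreted IL-1B measured by AlphaLISA after 16 hr, decreased signal indicating inhibition.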
* = called active by the depositor; [ ] = dose if it differs, or a comment. Unless noted, calls come from the whole dose curve; as a rule, active = well fitted curve in the direction sought with a large enough effect; inconclusive = small, poorly fitted or top-dose-only effect, or another doubt; inactive = no such curve, though single readings can be large; an effect the other way counts as inactive or inconclusive. Unless noted, % is set by controls: 0 for no effect and ±100 for the full control effect.

O=C(COC(=O)[C@@H]1CCCN1S(=O)(=O)c1ccc(Cl)cc1)NCC(F)(F)F was read as HT1080 IDH1KD tx 15%, DT40 TDP1 CPT -2%, DT40 TDP1 no CPT -12%, HT1080-NT tox 9%, uPA surface inh 4% and IL1B secr inh 1.
`COc1cccc(CNC(=O)Cn2nc(N3CCN(c4ccccc4OC)CC3)ccc2=O)c1` gave DT40 TDP1 CPT 18µM* and DT40 TDP1 no CPT 21µM*.
COCCC1CCCCN1C(=O)c1cccc(OC2CCN(S(C)(=O)=O)CC2)c1 (stereo not drawn) was read as HT1080 IDH1KD tx 13%, DT40 TDP1 CPT 0%, DT40 TDP1 no CPT 2%, HT1080-NT tox 6%, uPA surface inh -6% and IL1B secr inh -2.
Screening CC1CN(c2sc(S(C)(=O)=O)nc2S(=O)(=O)c2ccc(Cl)cc2)CC(C)O1 (stereo not drawn) returned HT1080 IDH1KD tx 12%, DT40 TDP1 CPT inconclusive, DT40 TDP1 no CPT -19%, HT1080-NT tox 17%, uPA surface inh -11% and IL1B secr inh -64*.
Screening Cc1ccc(NC(=O)Cc2ccccc2Cl)cc1S(=O)(=O)N(C)C returned HT1080 IDH1KD tx -4%, DT40 TDP1 CPT -22%, DT40 TDP1 no CPT -28%, HT1080-NT tox -5%, uPA surface inh 3% and IL1B secr inh -5.
`Clc1cccc(N/N=C/c2ccc(N3CCOCC3)cc2)c1` gave HT1080 IDH1KD tx 13%, DT40 TDP1 CPT -4%, DT40 TDP1 no CPT 4%, HT1080-NT tox 14%, uPA surface inh 6% and IL1B secr inh -23.
Screening C=CCn1c(SCC(=O)NNC(=S)Nc2ccccc2)nnc1-c1ccccc1 returned HT1080 IDH1KD tx -2%, DT40 TDP1 CPT 21%, DT40 TDP1 no CPT -3%, HT1080-NT tox 4% and uPA surface inh 3%.
For COc1cccc(-c2cnc3c(NC(C)=O)cc(-c4ccsc4)cn23)c1 the results were HT1080 IDH1KD tx -12%, DT40 TDP1 CPT 13µM*, DT40 TDP1 no CPT 15µM*, HT1080-NT tox -30% and IL1B secr inh -10.
CCCC(=O)Nc1ccccc1-c1nnn(CC(=O)Nc2ccc(OCC)cc2)n1 was read as HT1080 IDH1KD tx -23%, DT40 TDP1 CPT inconclusive, DT40 TDP1 no CPT 21µM*, HT1080-NT tox -8%, uPA surface inh -6% and IL1B secr inh 18.
`Cc1ccccc1Nc1c(-c2ccco2)nc2c(C)cccn12` gave DT40 TDP1 CPT 23µM* and DT40 TDP1 no CPT 21µM*.
`O=c1[nH]c2ccc(NCc3ccccc3F)cc2[nH]1` gave DT40 TDP1 CPT 3% and DT40 TDP1 no CPT -6%.
Screening COc1cccc(N2CCN(C(=O)C3CCC(CNS(=O)(=O)c4ccc(Br)s4)CC3)CC2)c1 (stereo not drawn) returned DT40 TDP1 CPT 7.3µM* and DT40 TDP1 no CPT 6.5µM*.
CC(C)c1nc2cc3ccccc3cc2[nH]1 was read as HT1080 IDH1KD tx -18%, DT40 TDP1 CPT -15%, DT40 TDP1 no CPT -18%, HT1080-NT tox -4%, uPA surface inh -6% and IL1B secr inh -53*.
COc1c(C)cccc1C(=O)Nc1ccc(CN2CCOCC2)cc1 was read as HT1080 IDH1KD tx -6%, DT40 TDP1 CPT -3%, DT40 TDP1 no CPT -19%, HT1080-NT tox 5%, uPA surface inh -4% and IL1B secr inh -15.
For O=C1CC(c2ccccc2)=Nc2ccccc2N1Cc1ccccc1 the results were HT1080 IDH1KD tx -10%, DT40 TDP1 CPT -8%, DT40 TDP1 no CPT -28%, HT1080-NT tox -15%, uPA surface inh 7% and IL1B secr inh -8.
`CCOc1ccc(CCNC(=O)c2cc3c(s2)-c2c(C)cccc2OC3)cc1` gave DT40 TDP1 CPT -21% and DT40 TDP1 no CPT -28%.
`CCc1nc(Nc2cccc(OC)c2)c2oc3ccccc3c2n1` gave HT1080 IDH1KD tx -9%, DT40 TDP1 CPT inconclusive, DT40 TDP1 no CPT inconclusive, HT1080-NT tox -1%, uPA surface inh -6% and IL1B secr inh -11.
`O=C(Cc1ccc(NC(=O)C2CCCN(C(=O)CCc3ccccc3)C2)cc1)Nc1cccc(C(=O)N2CCCCC2)c1` (stereo not drawn) gave HT1080 IDH1KD tx -3%, DT40 TDP1 CPT inconclusive, DT40 TDP1 no CPT inconclusive, HT1080-NT tox 2%, uPA surface inh -11% and IL1B secr inh 11.
CC1=C(C#N)C(C(F)(F)F)(C(F)(F)F)N=C(c2ccco2)N1 was read as HT1080 IDH1KD tx 0%, DT40 TDP1 CPT inconclusive, DT40 TDP1 no CPT 16µM*, HT1080-NT tox 8%, uPA surface inh -22% and IL1B secr inh -13.
Screening O=S(=O)(c1ccc(Cl)c(Cl)c1)c1snnc1-c1ccccc1 returned HT1080 IDH1KD tx 8.2µM*, DT40 TDP1 CPT 2.6µM*, DT40 TDP1 no CPT 3.3µM*, HT1080-NT tox 16µM*, uPA surface inh -10% and IL1B secr inh -116*.
Screening CN(C)CCNC(=O)c1cccc(-c2cnc3c(NC=O)cc(-c4cccc(F)c4)cn23)c1 returned HT1080 IDH1KD tx inconclusive, DT40 TDP1 CPT inconclusive, DT40 TDP1 no CPT inconclusive, HT1080-NT tox inconclusive and IL1B secr inh -3.
`O=C(CNc1cc(S(=O)(=O)N2CCOCC2)ccc1NCC1CCCO1)Nc1cccc(F)c1` (stereo not drawn) gave HT1080 IDH1KD tx -4%, DT40 TDP1 CPT -24%, DT40 TDP1 no CPT -21%, HT1080-NT tox -2%, uPA surface inh -3% and IL1B secr inh inconclusive.
COc1ccc(C(=O)Nc2ccc(NC(=O)c3cccs3)cc2)cc1OC was read as DT40 TDP1 CPT inconclusive and DT40 TDP1 no CPT 18µM*.
`Cc1cccc([C@H]2[C@@H]3C=CCC[C@@H]3C(=O)N2Cc2ccccc2)c1` gave HT1080 IDH1KD tx -1%, DT40 TDP1 CPT inconclusive, DT40 TDP1 no CPT inconclusive, HT1080-NT tox 14%, uPA surface inh 5% and IL1B secr inh 22.
Cc1onc(-c2ccccc2)c1C(=O)Nc1cc(C(F)(F)F)ccc1N1CCOCC1 was read as HT1080 IDH1KD tx 2.9µM*, DT40 TDP1 CPT 3.7µM*, DT40 TDP1 no CPT 2.9µM*, HT1080-NT tox inconclusive, uPA surface inh -13% and IL1B secr inh 67.
`CC(CCCN(C)C)C(Cc1ccccc1)c1ccccc1` (stereo not drawn) gave HT1080 IDH1KD tx 16µM*, DT40 TDP1 CPT inconclusive, DT40 TDP1 no CPT inconclusive, HT1080-NT tox inconclusive, uPA surface inh 0% and IL1B secr inh -66*.
Cc1coc2cc3oc(=O)c(CC(=O)NCCc4ccccc4F)c(C)c3cc12 was read as DT40 TDP1 CPT -23% and DT40 TDP1 no CPT -27%.
Screening CCOC(=O)C1CCN(c2nc3c(S(=O)(=O)c4ccccc4)nnn3c3ccc(Cl)cc23)CC1 returned DT40 TDP1 CPT 23µM* and DT40 TDP1 no CPT 15µM*.
CCCCC(=O)N1C(C)CCC1C (stereo not drawn) was read as HT1080 IDH1KD tx 0%, DT40 TDP1 CPT 8%, DT40 TDP1 no CPT 3%, HT1080-NT tox 6% and IL1B secr inh -7.
O=C(CSC1=NS(=O)(=O)c2cc(F)ccc2N1)NCc1ccccc1Cl was read as HT1080 IDH1KD tx 0%, DT40 TDP1 CPT 7%, DT40 TDP1 no CPT -23%, HT1080-NT tox -1%, uPA surface inh 0% and IL1B secr inh 0.
